Experiment in all cases: protein-binding microarray (PBM); PBM: ~300 nM protein, 6 mM HEPES pH 7.8, 80 mM KCl, 0.5 mM EDTA, 0.5 mM EGTA, 6% glycerol, 35 ng/ul poly-dIdC, 1% milk, 1 h, room temperature; Ap Aiptasia and Nv Nematostella (sea anemones) / Co Capsaspora / Aq Amphimedon (sponge) / Dm Drosophila / Hu human; RHD is the Rel homology domain; high values mean tight binding
Holding throughout (conditions): dsDNA, one strand shown

One assay deals with T1, GST-Dm-Relish (Drosophila melanogaster, UniProt Q94527 99-473).
T1 sequence: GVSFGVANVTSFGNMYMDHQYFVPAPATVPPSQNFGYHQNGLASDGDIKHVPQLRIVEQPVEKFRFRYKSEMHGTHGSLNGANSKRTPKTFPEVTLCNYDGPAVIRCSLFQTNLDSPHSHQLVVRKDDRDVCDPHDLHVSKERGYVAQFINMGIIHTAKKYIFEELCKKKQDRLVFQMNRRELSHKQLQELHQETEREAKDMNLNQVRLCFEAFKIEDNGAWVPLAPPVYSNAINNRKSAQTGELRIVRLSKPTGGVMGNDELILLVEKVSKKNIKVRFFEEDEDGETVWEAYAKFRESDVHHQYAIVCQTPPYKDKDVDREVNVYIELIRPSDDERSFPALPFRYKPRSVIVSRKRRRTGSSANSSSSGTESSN

A further assay has as its target T2, GST-Aq-NF-kB (Amphimedon queenslandica, UniProt A9Y5G7 2-389).
T2 sequence: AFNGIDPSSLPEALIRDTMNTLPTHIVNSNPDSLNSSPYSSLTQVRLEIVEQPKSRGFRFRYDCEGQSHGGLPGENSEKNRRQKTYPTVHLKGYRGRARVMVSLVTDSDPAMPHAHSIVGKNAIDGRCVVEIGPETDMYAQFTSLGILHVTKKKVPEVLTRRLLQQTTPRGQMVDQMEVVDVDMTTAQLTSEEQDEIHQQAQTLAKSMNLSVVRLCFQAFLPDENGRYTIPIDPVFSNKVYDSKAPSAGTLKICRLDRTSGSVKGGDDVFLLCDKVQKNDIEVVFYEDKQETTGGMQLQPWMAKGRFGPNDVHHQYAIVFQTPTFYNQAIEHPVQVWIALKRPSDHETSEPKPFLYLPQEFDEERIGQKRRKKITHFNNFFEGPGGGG

The target of another assay is T3, GST-Co-NF-kB (Capsaspora owczarzaki, UniProt F1ARL5 200-546).
T3 sequence: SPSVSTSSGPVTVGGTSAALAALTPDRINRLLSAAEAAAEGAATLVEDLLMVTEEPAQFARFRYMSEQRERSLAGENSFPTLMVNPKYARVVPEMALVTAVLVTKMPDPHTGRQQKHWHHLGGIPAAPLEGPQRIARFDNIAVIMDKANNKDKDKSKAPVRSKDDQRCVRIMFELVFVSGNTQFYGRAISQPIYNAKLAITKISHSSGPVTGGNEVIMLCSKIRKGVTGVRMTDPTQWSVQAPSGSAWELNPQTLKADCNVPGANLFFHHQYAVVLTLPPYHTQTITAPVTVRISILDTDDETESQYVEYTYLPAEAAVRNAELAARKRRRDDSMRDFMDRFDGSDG

The next assay addresses T4, GST-Ap-NF-kB RHD (Exaiptasia pallida (Aiptasia), UniProt A0A913YAJ5 2-422).
T4 sequence: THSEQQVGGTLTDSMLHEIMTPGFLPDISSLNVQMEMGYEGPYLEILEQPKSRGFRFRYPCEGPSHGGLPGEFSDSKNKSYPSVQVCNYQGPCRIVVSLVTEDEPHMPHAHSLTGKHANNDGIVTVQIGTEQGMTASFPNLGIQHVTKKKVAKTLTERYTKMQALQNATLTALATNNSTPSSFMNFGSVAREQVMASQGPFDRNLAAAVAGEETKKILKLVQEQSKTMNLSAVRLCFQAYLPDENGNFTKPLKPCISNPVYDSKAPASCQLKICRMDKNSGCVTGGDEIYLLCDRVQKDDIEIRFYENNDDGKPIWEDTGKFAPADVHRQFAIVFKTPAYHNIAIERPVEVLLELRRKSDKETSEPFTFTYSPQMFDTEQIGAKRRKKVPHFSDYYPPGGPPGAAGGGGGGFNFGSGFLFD

The target in assay [1] is T5, GST-Nv-NF-kB (Cys allele) (Nematostella vectensis, UniProt E5G601 2-411).
T5 sequence: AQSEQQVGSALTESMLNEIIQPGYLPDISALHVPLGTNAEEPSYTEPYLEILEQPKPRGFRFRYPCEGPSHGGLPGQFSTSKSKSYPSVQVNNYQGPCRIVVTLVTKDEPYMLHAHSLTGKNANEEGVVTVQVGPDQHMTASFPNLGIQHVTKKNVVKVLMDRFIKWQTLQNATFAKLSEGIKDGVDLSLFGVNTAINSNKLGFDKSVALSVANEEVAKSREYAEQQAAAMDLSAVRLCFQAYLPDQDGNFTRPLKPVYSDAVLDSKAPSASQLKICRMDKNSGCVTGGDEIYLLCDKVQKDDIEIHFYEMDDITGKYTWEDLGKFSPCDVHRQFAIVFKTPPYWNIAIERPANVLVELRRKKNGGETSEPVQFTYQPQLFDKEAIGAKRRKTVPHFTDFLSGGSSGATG

For assay [2], the target named is T6, GST-Nv-NF-kB (Ser allele) (Nematostella vectensis, UniProt A7UNT2 2-411).
T6 sequence: T5 sequence with Q21R, C66S, S207N, E215Q, V217A, E225K, A268E, D399E

Experimental findings from PMC5700166 are described below.

Positions count from the first letter of the chain named.

As for “CCGATTAACATCACGTAATTTCCTGATGTTAATCGGGTCTTGATTCGCTTGACGCTGCTG”, the binding signal with GST-Dm-Relish turned out to be 1.85 z-score; with GST-Aq-NF-kB it was 1.14 z-score.
On the same counts, the results for “CCGATTAACATCACGGAAATTCCTGATGTTAATCGGGTCTTGATTCGCTTGACGCTGCTG” are 1.83 z-score and 4.88 z-score.
On the same counts, the results for “CCGATTAACATCACCGGATTTCCTGATGTTAATCGGGTCTTGATTCGCTTGACGCTGCTG” are 1.86 z-score and 1.54 z-score.
With “CCGATTAACATCAGGAAAGTACATGATGTTAATCGGGTCTTGATTCGCTTGACGCTGCTG”, the binding signal came out at 6.88 z-score in the assay with GST-Dm-Relish and 1.61 z-score in the assay with GST-Aq-NF-kB.
For “CCGATTAACATCAAAAATTTCCTTGATGTTAATCGGGTCTTGATTCGCTTGACGCTGCTG”, the binding signal with GST-Dm-Relish is 1.94 z-score; with GST-Aq-NF-kB, 2.1 z-score.
As for “CCGATTAACATCAGGAAACTCCATGATGTTAATCGGGTCTTGATTCGCTTGACGCTGCTG”, the values for the binding signal in the assay with GST-Dm-Relish and with GST-Aq-NF-kB were 1.62 z-score and 2.15 z-score, respectively.
On the same counts, the results for “CCGATTAACATCACGGAAAGTACTGATGTTAATCGGGTCTTGATTCGCTTGACGCTGCTG” are 4.11 z-score and 2.92 z-score.
“CCGATTAACATCACGGGCATTCCTGATGTTAATCGGGTCTTGATTCGCTTGACGCTGCTG”: the binding signal in the assay with GST-Dm-Relish was determined as 2.37 z-score; with GST-Aq-NF-kB, 3.21 z-score.
The sequence “CCGATTAACATCATCGCGGGTAGTGATGTTAATCGGGTCTTGATTCGCTTGACGCTGCTG” yielded a binding signal with GST-Co-NF-kB of 1.37 z-score.
For the sequence “CCGATTAACATCAATAGTACCGATGATGTTAATCGGGTCTTGATTCGCTTGACGCTGCTG”, the binding signal in the assay with GST-Ap-NF-kB RHD was 1.43 z-score; in assay [1] it was 1.03 z-score; in assay [2], 3 z-score.
As to “CCGATTAACATCACCCGCGCTCATGATGTTAATCGGGTCTTGATTCGCTTGACGCTGCTG”, the values for the binding signal with GST-Ap-NF-kB RHD and in the assay with GST-Dm-Relish were 1.32 z-score and 1.06 z-score, respectively.
As to “CCGATTAACATCATGGGGTGTGCTGATGTTAATCGGGTCTTGATTCGCTTGACGCTGCTG”, the binding signal in the assay with GST-Ap-NF-kB RHD is 1.12 z-score; with GST-Co-NF-kB, 1.28 z-score.
In the assay with GST-Ap-NF-kB RHD, “CCGATTAACATCAGGAAATGGGATGATGTTAATCGGGTCTTGATTCGCTTGACGCTGCTG” yielded a binding signal of 1.33 z-score.
As to “CCGATTAACATCACGTGGGGCGTTGATGTTAATCGGGTCTTGATTCGCTTGACGCTGCTG”, the binding signal in assay [1] amounted to 1.36 z-score.
In the case of “CCGATTAACATCAGCTTGGGAAATGATGTTAATCGGGTCTTGATTCGCTTGACGCTGCTG”, the binding signal stood at 1.84 z-score in assay [1] and 2.33 z-score with GST-Co-NF-kB.
Consider “CCGATTAACATCAGTGGTACTTGTGATGTTAATCGGGTCTTGATTCGCTTGACGCTGCTG”, for which the binding signal in assay [2] is 1.44 z-score; with GST-Dm-Relish, 1.25 z-score.
“CCGATTAACATCAATTAGGTGGGTGATGTTAATCGGGTCTTGATTCGCTTGACGCTGCTG”: the binding signal in the assay with GST-Ap-NF-kB RHD worked out at 1.19 z-score; with GST-Co-NF-kB, 1.13 z-score.
In the assay with GST-Co-NF-kB, “CCGATTAACATCACCCAAAGTTTTGATGTTAATCGGGTCTTGATTCGCTTGACGCTGCTG” showed a binding signal of 1.24 z-score.
“CCGATTAACATCACCCCCCCCCCTGATGTTAATCGGGTCTTGATTCGCTTGACGCTGCTG”: the binding signal with GST-Ap-NF-kB RHD was found to be 5.35 z-score; in the assay with GST-Co-NF-kB, 7.37 z-score; with GST-Dm-Relish it was 4.97 z-score.
Take “CCGATTAACATCAAGATTAGGGATGATGTTAATCGGGTCTTGATTCGCTTGACGCTGCTG”: the binding signal with GST-Ap-NF-kB RHD worked out at 1.31 z-score.
For the sequence “CCGATTAACATCACTGGGAGGGCTGATGTTAATCGGGTCTTGATTCGCTTGACGCTGCTG”, the binding signal with GST-Ap-NF-kB RHD came to 1.08 z-score; with GST-Co-NF-kB it was 1.47 z-score.
“CCGATTAACATCACTAGGTAGTCTGATGTTAATCGGGTCTTGATTCGCTTGACGCTGCTG” yielded a binding signal in assay [2] of 1.04 z-score.
For “CCGATTAACATCAAGGGGGGGGGTGATGTTAATCGGGTCTTGATTCGCTTGACGCTGCTG”, the figures for the binding signal in the assay with GST-Ap-NF-kB RHD, with GST-Co-NF-kB and with GST-Dm-Relish were 5.14 z-score, 7.25 z-score and 5.34 z-score, respectively.
For the sequence “CCGATTAACATCACCCCGAACGCTGATGTTAATCGGGTCTTGATTCGCTTGACGCTGCTG”, the binding signal in the assay with GST-Ap-NF-kB RHD was found to be 1.59 z-score; with GST-Co-NF-kB it was 2.02 z-score.
